Inconclusive results are not listed. Values without a mark were called inactive. Active and inactive are the calls of the source. The call rests on the fitted dose curve; in most records, active means well fitted inhibition curve with a large enough effect; inconclusive means small, poorly fitted or top-dose-only effect; inactive means flat fitted curve, though single readings scatter.
test system: CP203; assay: qHTS profiling for inhibitors of Plasmodium falciparum proliferation (AID 504749); further: nearly all actives have a fitted effect of over 60% in size;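 on activity, negative = inhibition: 0% = DMSO vehicle and full inhibition = artemisinin control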; conditions: P. falciparum in erythrocytes, SYBR Green DNA, 72 h; series mostly up to 28.7 µM; activity, negative = inhibition: at the top concentration
Excerpt: NIH National Institute of Allergy and Infectious Diseases [NIAID] NIH Chemical Genomics Center [NCGC] MLPCN Grant: None Assay Provider: Xinzhuan Su, NIAID NCGC Assay Overview: Plasmodium falciparum is a virulent malarial parasite that kills 1-2 million people worldwide each year. Transmitted by mosquitoes, the sporozoite form of the parasite enters the blood stream to infect hepatocytes, where they become merozoites that infect red blood cells (erythrocytes). Within erythrocytes, merozoites begin a […] cycle of growth and division, after which the parasite is released to infect new red blood cells. Gametocytes, which form within erythrocytes as well, circulate in the bloodstream and are ingested by the mosquito, thereby completing the life cycle. To profile malarial isolates for differential chemical responses and to identify inhibitors of malarial growth, an assay that measures P. falciparum growth and replication within erythrocytes was employed. This assay uses a DNA binding fluorescent dye (SYBR Green) to detect parasite DNA following cell lysis. Because mature erythrocytes lack DNA, only Plasmodium-derived DNA is detected.
NCGC Assay Protocol Summary: The SYBR Green viability assay was adapted from a method described previously (Plouffe et al., 2008). For screening 3 ul culture medium was dispensed into 1536 well black clear bottom plates (Aurora Biotechnologies) using a Multidrop Combi (Thermo Fisher Scientific Inc.), 23 nL compounds in DMSO were added by a pin tool (Kalypsys), and 5 ul of erythrocytes infected with P. falciparum (0.3% parasitemia, 2.5% hematocrit final concentration) were added. The plates were incubated at 37 C in a humidified incubator in 5% CO2 for 72 h, and 2 ul lysis buffer (20 mM Tris HCl, 10 mM EDTA, 0.16% saponin, 1.6% triton X, 10X SYBR Green I supplied as 10,000X […] by Invitrogen) was added to each well. The plates were mixed for 25 sec with gentle shaking and incubated overnight at room temperature in the dark. The following morning, fluorescence intensity at 485(14) nm excitation and 535(25) nm emission wavelengths was measured on an EnVision (Perkin Elmer) plate reader. Plate reads were normalized relative to the control inhibitor (0.29 uM artemisinin) and vehicle (DMSO) wells present on each plate and then corrected by an algorithm using vehicle-only control plates at the beginning and end of the compound plate stack.
Potency means the concentration at half of the fitted maximal effect.

Point of comparison: `CN1C(C(=O)Nc2ccccn2)=C(O)c2ccccc2S1(=O)=O`, “activity, negative = inhibition” value 1.68% [at 12.8 µM]. Against it:
- Cc1cc(C(C)(C)C)cc(C)c1CC1=NCCN1 — lower, -12.7% [at 12.8 µM]
- COc1nc(C)nc(Cl)c1NC1=NCCN1 — lower, -0.0187% [at 12.8 µM]
- CS(=O)(=O)Nc1ccc([N+](=O)[O-])cc1Oc1ccccc1 — lower, 0.519% [at 12.8 µM]

With `CC#C[C@]1(O)CC[C@H]2[C@@H]3CCC4=CC(=O)CCC4=C3[C@@H](c3ccc(N(C)C)cc3)C[C@@]21C` the Potency was 19 µM (active).
In the case of `O=C(c1ccc(OCCN2CCCCC2)cc1)c1c(-c2ccc(O)cc2)sc2cc(O)ccc12`, the Potency is reported as 16.9 µM (active).
In the case of `OCCN1CCN(CCCN2c3ccccc3Sc3ccc(C(F)(F)F)cc32)CC1`, the Potency is reported as 13.5 µM (active).
For `CCCCc1oc2ccccc2c1C(=O)c1cc(I)c(OCCN(CC)CC)c(I)c1`, the Potency was 15.1 µM (active).
`O=C(Nc1ccc([N+](=O)[O-])cc1Cl)c1cc(Cl)ccc1O` was tested, and the Potency was 0.478 µM (active).
`Clc1ccccc1C(c1ccccc1)(c1ccccc1)n1ccnc1` was tested, and the Potency was 0.721 µM (active).
`CN1CCC(=C2c3ccccc3CC(=O)c3sccc32)CC1` was tested, and the Potency was 8.49 µM (active).
In the case of `CC[C@@]1(O)C(=O)OCc2c1cc1n(c2=O)Cc2cc3c(CN(C)C)c(O)ccc3nc2-1`, the Potency is reported as 6.75 µM (active).

Point of comparison: `O=C1N(c2ccccc2)c2ccccc2C1(Cc1ccncc1)Cc1ccncc1`, “activity, negative = inhibition” value 2.2%. Against it:
- CC(C)NCC(O)COc1ccc(CCOCC2CC2)cc1 (stereo not given) — lower, -7.88%
- CN(Cc1cnc2nc(N)nc(N)c2n1)c1ccc(C(=O)N[C@@H](CCC(=O)O)C(=O)O)cc1 — lower, -2.45%
- CC(=O)OCC(CCn1cnc2cnc(N)nc21)COC(C)=O — lower, -0.231%
- Cc1cc(C(C)(C)C)c(O)c(C)c1CC1=NCCN1 — lower, -0.0194%
- CC(C)NCC(O)c1ccc(O)c(O)c1 (stereo not given) — higher, 5.66%
- COc1ccccc1OCC(O)CN1CCN(CC(=O)Nc2c(C)cccc2C)CC1 (stereo not given) — higher, 2.8%
- CC12CC3CC(C)(C1)CC(N)(C3)C2 — lower, -5.93%
- Cn1c(=O)c2[nH]cnc2n(C)c1=O — higher, 9.47%
- Cn1cnc2c1c(=O)[nH]c(=O)n2C — lower, -10.5%
- COc1ccccc1N1CCN(CC(O)COc2cccc3ccccc23)CC1 (stereo not given) — lower, -10.5%
- CN1CCN2c3ccccc3Cc3ccccc3C2C1 (stereo not given) — lower, 0.292%
- CCC1(c2ccccc2)C(=O)NCNC1=O — higher, 5.23%
- Clc1ccc2c(c1)C(N1CCNCC1)=Nc1ccccc1O2 — lower, -12.4%
- CCOC(=O)Nc1ccc(NCc2ccc(F)cc2)nc1N — lower, -22.8%
- Nc1nnc(-c2cccc(Cl)c2Cl)c(N)n1 — lower, -4.76%
- COc1ccc2[nH]cc(CCNC(C)=O)c2c1 — higher, 4.54%
- CC(C)C(=O)Nc1ccc([N+](=O)[O-])c(C(F)(F)F)c1 — lower, -3.08%
- Cn1c(=O)c2c(ncn2C)n(C)c1=O — higher, 6.74%
- CC(C)Cc1ccc(C(C)C(=O)O)cc1 (stereo not given) — lower, -2.88%
- CCOC(=O)c1ncn2c1CN(C)C(=O)c1cc(F)ccc1-2 — lower, -0.039%
- CN1CCC(=C2c3ccccc3C=Cc3ccccc32)CC1 — higher, 2.55%
- Cc1cn([C@H]2C=C[C@@H](CO)O2)c(=O)[nH]c1=O — higher, 4.91%
- CS(=O)(=O)CCNCc1ccc(-c2ccc3ncnc(Nc4ccc(OCc5cccc(F)c5)c(Cl)c4)c3c2)o1 — higher, 5.34%
- NS(=O)(=O)c1cc2c(cc1Cl)NCNS2(=O)=O — higher, 10.7%
- CC(C)(Oc1ccc(C2CC2(Cl)Cl)cc1)C(=O)O (stereo not given) — lower, -0.612%
- CN(CCOc1ccc(NS(C)(=O)=O)cc1)CCc1ccc(NS(C)(=O)=O)cc1 — higher, 6.93%
- Cc1ccc(C(=O)Nc2ccc(S(=O)(=O)O)c3cc(S(=O)(=O)O)cc(S(=O)(=O)O)c23)cc1NC(=O)c1cccc(NC(=O)Nc2cccc(C(=O)Nc3cc(C(=O)Nc4ccc(S(=O)(=O)O)c5cc(S(=O)(=O)O)cc(S(=O)(=O)O)c45)ccc3C)c2)c1 — lower, -9.29%

— PubChem BioAssay (NCATS)
